Several values for one entry are separate records, joined by “and”; a condition that tells them apart may be missing. Identical values can stand only once. The whole screen tested about 280,000 compounds, of which about 2,600 (0.93%) were called active. About 8% were inconclusive and are not listed. Only a selection was taken, and actives are over-represented in it overall. Unmarked numbers belong to inactive results. Calls follow the shape of the dose curve; as a rule, active = well fitted curve in the direction sought with a large enough effect; inconclusive = small, poorly fitted or top-dose-only effect; inactive = flat fitted curve, though single readings scatter.
Experiment: Counterscreen qHTS for Inhibitors of Tau Fibril Formation, Fluorescence Polarization; also: nearly all actives have a fitted effect of over 55% in size
Details: tau K18 P301L (four-repeat tau fragment) Alexa594 fluorescence, heparin fibrillization; series mostly up to 57.7 µM; activity change, negative = decrease: at the top concentration
Source text: NIH Molecular Libraries Probe Production Network [MLPCN]
NIH Chemical Genomics Center [NCGC]
Assay Provider: Carlo Ballatore, University of Pennsylvania
The microtubule-associated protein tau is an abundant protein in the axons of neurons that stabilizes microtubules. With its ability to modulate microtubule dynamics, tau contributes directly or indirectly, to key structural and regulatory cellular functions. Particularly important is the influence tau exerts on axonal transport, which allows signaling molecules, trophic factors and other essential cellular constituents to travel along the axons. Under pathological conditions, tau becomes sequestered into insoluble aggregates called neurofibrillary tangles. This phenomenon is believed to have pathological consequences by promoting axonal transport deficits that ultimately lead to synaptic dysfunction and neuronal loss. To identify inhibitors of tau aggregation, a heparin-induced tau fibril formation assay was used that employed a recombinantly expressed fragment of tau, K18 (Q242-E372), bearing a P301L mutation (Gustke et al. 1994; Hong et al. 1998). […] Total fluorescence (555 nm excitation and 632 nm emission) was measured to identify fluorescent or absorbent compounds at this wavelength. Such compounds may be artifacts that interfere with the Alexa 594 Tau fluorescence polarization assay.
Gustke, N., B. Trinczek, et al. (1994). "Domains of tau protein and interactions with microtubules." Biochemistry 33(32): 9511-22.
Hong, M., V. Zhukareva, et al. (1998).
Li, W. and V. M. Lee (2006). "Characterization of two VQIXXK motifs for tau fibrillization in vitro." Biochemistry 45(51): 15692-701.
von Bergen, M., S. Barghorn, et al. (2001). "Mutations of tau protein in frontotemporal dementia promote aggregation of paired helical filaments by enhancing local beta-structure." J Biol Chem 276(51): 48165-74.
NCGC Assay Protocol Summary:
For screening, 2 uL/well human K18 P301L (15 uM unlabeled and 0.24 uM Alexa 594-labeled tau final concentrations) in reagent buffer (100 mM sodium acetate pH 7) was dispensed into black solid 1536-well plates (Grenier) using a solenoid-based dispenser. Following transfer of 23 nL compound or DMSO vehicle by a pin tool, 2 uL/well heparin (20 uM final concentration) in reagent buffer was added and the plate centrifuged 15 s at 1000 RPM. Plates were incubated 6 hr at 37 C and then 1 uL/well ThT (30 uM final concentration) was added. After a 1 hr ambient incubation, the plates were read by an Envision (Perkin Elmer) to monitor Alexa 594 FP (555 nm excitation and 632 nm emission).
Keywords: NIH Roadmap, MLPCN, MLI, MLSMR, NCGC, qHTS, tau, tauopathies, Alzheimer's disease, fibril, neurodegeneration, aggregation
% is scaled to controls: 0 for no effect and ±100 for the full control effect; potency is read from the fitted curve at half-maximal effect; tags tell the direction and shape of the fitted curve or compound fluorescence and quenching.

Row | SMILES | Potency | activity change, negative = decrease
1 | C=CCN1CCC2(C)c3cc(O)ccc3CC1[C@@H]2C (stereo not given in full) |  | 10.3%
2 | N#CC(C#N)=Cc1cc(O)c(O)c([N+](=O)[O-])c1 |  | -26.8%
3 | CO[C@@H]1C[C@@H](C[C@H]2CC[C@H](C)[C@@H]([C@@H](C)C(=O)O)O2)O[C@]2(O[C@](C)([C@H]3CC[C@@](C)(C4OC([C@H]5O[C@@](O)(CO)[C@H](C)C[C@@H]5C)C[C@@H]4C)O3)C[C@H]2C)[C@@H]1C (stereo not given in full) |  | -6.37%
4 | CC(=O)c1c(O)c(C)c(O)c(Cc2c(O)c3c(c(C(=O)/C=C/c4ccccc4)c2O)OC(C)(C)C=C3)c1O | 15.8 µM [quencher] (active) and 12.6 µM [quencher] (active) | 
5 | CC(C)(C)c1ccc(S(=O)(=O)Nc2ccc(O)c(Sc3nc4ccccc4s3)c2)cc1 | 8.91 µM [quencher] (active) | 
6 | CC[C@@H]1CN2CC[C@@H]1C[C@H]2[C@H](O)c1ccnc2ccc(OC)cc12 |  | -4.73%
7 | CCCCCCCCCCCCCC(=O)O[C@@H]1[C@@H](C)[C@@]2(O)[C@@H](C=C(CO)C[C@]3(O)C(=O)C(C)=C[C@@H]23)[C@@H]2C(C)(C)[C@]12OC(C)=O |  | -27.1%
8 | COC1CC(OC2CC[C@@]3(C=O)C4CC[C@]5(C)C(C6=CC(=O)OC6)CC[C@@]5(O)C4CC[C@]3(O)C2)OC(C)C1O (stereo not given in full) |  | -4%
9 | CCCN(C/C=C/I)C1CCc2ccc(O)cc2C1 (stereo not given) |  | -15.9%
10 | COc1ccccc1-c1[se]c2ccccc2c1I |  | -17.3% [at 81.3 µM]
11 | O=C(OCC1O[C@@H](OC(=O)c2cc(O)c(O)c(O)c2)[C@@H](OC(=O)c2cc(O)c(O)c(O)c2)[C@@H](OC(=O)c2cc(O)c(O)c(O)c2)[C@@H]1OC(=O)c1cc(O)c(O)c(O)c1)c1cc(O)c(O)c(O)c1 (stereo not given in full) | 10 µM [quencher] (active) | 
12 | c1ccc2sc(SNC3CCCCC3)nc2c1 |  | -9.08%
13 | CN(C)[C@@H]1C(=O)C(C(N)=O)=C(O)[C@@]2(O)C(=O)C3=C(O)c4c(O)cccc4[C@@](C)(O)C3CC12 (stereo not given in full) |  | -4.87%
14 | CN(C)C1C(=O)C(C(N)=O)=C(O)[C@@]2(O)C(=O)C3=C(O)c4c(O)cccc4[C@@](C)(O)C3C[C@@H]12 (stereo not given in full) |  | -12.5%
15 | CC[C@]1(O)C(=O)OCc2c1cc1n(c2=O)Cc2cc3ccccc3nc2-1 |  | -12%

— PubChem BioAssay AID1463 (National Center for Advancing Translational Sciences (NCATS), 2008)
